Assay [1] can be described thus: A549 cell viability effects, profiling panel, calcein-AM fluorescence, 48 h, basal (AID 1162). The settings on record: higher = more signal.
A short description of assay [2]: adipocyte viability effects, profiling panel, cell-based, 3T3-L1 adipocytes, calcein-AM fluorescence, 48 h, basal (AID 1163). The settings on record: 3T3-L1 adipocytes viability, higher = more signal.
Assay [3] can be described thus: HepG2 cell viability effects, profiling panel, calcein-AM fluorescence, 48 h, basal (AID 1164). The conditions noted are these: higher = more signal.
Assay [4] can be described thus: MM1S cell viability effects, profiling panel, calcein-AM fluorescence, 48 h, basal (AID 1165).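 Further: viability of MM1S multiple myeloma cells under basal unstimulated conditions.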 The conditions noted are these: higher = more signal.
The nature of assay [5]: basal RPMI8226 viability, no added stimulus, profiling panel, cell-based, calcein-AM fluorescence, 48 h, PK04 Diversity Set (AID 1166).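 Further: cells grown under basal conditions without added stimulus.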 The conditions noted are these: RPMI8226 myeloma viability, higher = more signal.
Assay [6] can be described thus: basal HepG2 mitochondrial membrane potential changes, profiling panel, cell-based, JC-1 fluorescence, 24 h, 100 nL compound (AID 1167). The settings on record: higher = more signal.
The nature of assay [7]: basal 3T3-L1 adipocyte mitochondrial potential changes, profiling panel, cell-based, JC-1 fluorescence, 3T3-L1 adipocytes, 24 h, 100 nL compound (AID 1168). The settings on record: JC-1 mitochondrial fluorescence, higher = more signal, called active from +8 up or from −8 down.
The nature of assay [8]: basal RPMI8226 mitochondrial membrane potential changes, profiling panel, cell-based, JC-1 fluorescence, 24 h, 100 nL compound (AID 1169). The conditions noted are these: RPMI8226 myeloma, JC-1 mitochondrial potential fluorescence, higher = more signal.
The nature of assay [9]: basal MM1S mitochondrial membrane potential changes, profiling panel, cell-based, JC-1 fluorescence, 24 h, 100 nL compound (AID 1170). The settings on record: higher = more signal.
Assay [10] can be described thus: A549 lung cancer cell viability effects, profiling panel, resazurin fluorescence, 24 h, PK04 Diversity Set (AID 1171). The conditions noted are these: higher = more signal, called active from +8 up or from −8 down. In general terms: Resazurin is reduced to fluorescent resorufin, in cell work by metabolically active cells.

Activity calls are given as the source filed them.
Further: test concentration not given here.

With `CC(=O)OC[C@H]1O[C@@H](ON=C(C)CCN2CCCCc3nc(C)c(C)cc32)[C@H](OC(C)=O)[C@@H](OC(C)=O)[C@@H]1OC(C)=O`, the z-score in assay [1] was -1.33; in assay [2] it was 1.58; in assay [3], -0.716; in assay [4] it was 0.224; in assay [5], -2.19; in [6], 0.203. Besides, the z-score in assay [7] was 0.327 (inactive); in assay [8], -0.832; in assay [9], -0.411; in [10] it was -0.101 (inactive).
As for `COc1ccc(O[C@H]2C=C[C@@H](c3ccccc3)O[C@@H]2CO)cc1`, the z-score is 0.109 in [1]; 0.0705 in assay [2]; -0.27 in [3]; -0.307 in assay [4]; -0.0698 in [5]; 0.194 in assay [6]. Also, the z-score in assay [7] is -0.637 (inactive); in [8], 0.362; in assay [9], -0.42; in assay [10] it was -0.521 (inactive).
Regarding `CCOC(=O)[C@H](Cc1ccccc1)NC(=O)CCC1CC(OC(=O)NCc2cccc3ccccc23)CC2(CCCC(COC(=O)NCCOc3ccccc3)O2)O1` (stereo not given in full), the z-score is 0.128 in assay [1]; 0.0331 in assay [2]; -0.175 in assay [3]; 0.992 in assay [4]; -0.634 in assay [5]; 0.161 in assay [6]. The z-score in [7] was 0.0327 (inactive); in assay [8] it was 0.113; in assay [9] it was -0.883; in [10], 0.0235 (inactive).
With `COC(=O)[C@@H]1CC[C@H](C)[C@@H](c2ccc(C)cc2)N1C(=O)c1ccc(C=NOC[C@H]2O[C@H](c3ccccc3)C=C[C@@H]2Oc2ccc(OC)cc2)cc1`, the z-score in assay [1] is -0.798; in [2], -0.36; in [3], -0.195; in assay [4], 0.248; in [5] it was -0.537; in assay [6] it was 2.64. Further, the z-score in assay [7] was -2.02 (inactive); in assay [8] it was 0.833; in assay [9], 0.0359; in assay [10] it was 0.307 (inactive).
On to `O=C1CCCC=C1C(O)COCc1ccccc1` (stereo not given), for which the z-score in [1] is 0.384; in assay [2], -1.41; in assay [3] it was -1.13; in assay [4] it was -0.265; in assay [5], 0.729; in [6], -0.143. Moreover, the z-score in [7] was -0.649 (inactive); in [8] it was 0.728; in assay [9], -0.0651; in assay [10], 0.0235 (inactive).
For the compound `C=CCOCC1CN2[C@@H](CC[C@@H](C)[C@@H]2c2ccc(Br)cc2)C(=O)O1` (stereo not given in full), the z-score in assay [1] was 0.124; in [2], 0.312; in assay [3], 0.289; in assay [4], -0.268; in assay [5] it was -0.0306; in [6], 0.506. The z-score in [7] is -0.809 (inactive); in assay [8], -0.207; in assay [9] it was 0.672; in [10], 0.743 (inactive).
For the compound `CCN1C(=O)[C@H]2[C@H]3[C@H](O)[C@H](O)CC(=NOCC(C)C)[C@H]3CC[C@H]2C1=O`, the z-score is -0.124 in assay [1]; -0.574 in assay [2]; -0.391 in [3]; 0.199 in assay [4]; 0.286 in assay [5]; -0.584 in [6]. The z-score in assay [7] was -0.977 (inactive); in assay [8], 0.0664; in [9], -0.86; in [10], -0.348 (inactive).
Consider `CO[C@@H]1COC(=O)CC=C[C@H](C)[C@H](OC)COC(=O)[C@@H]2CCCN2C(=O)CC=C[C@H]1C`, for which the z-score in [1] was -0.125; in [2], 0.846; in [3] it was -0.138; in assay [4], 0.0805; in [5], -0.822; in [6] it was 1.07. For the same compound, the z-score in [7] is 0.332 (inactive); in assay [8], 0.114; in [9], 1.03; in [10] it was -0.541 (inactive).
For `C=CC[C@@H]1C=C[C@H](ON=C(C)CCN2CCCCc3nc(C)c(C)cc32)[C@@H](CO)O1`, the z-score in assay [1] was 0.275; in assay [2] it was -0.7; in [3], -0.389; in assay [4], 0.475; in [5], -0.332; in assay [6], -0.874. The z-score in assay [7] is -1.84 (inactive); in assay [8], -0.174; in assay [9] it was -0.514; in assay [10], -0.421 (inactive).
Consider `O=C(NN=C1C[C@@H](O)[C@@H](O)[C@@H]2[C@@H]3C(=O)N(Cc4ccccc4)C(=O)[C@@H]3CC[C@H]12)OCc1ccccc1`, for which the z-score in assay [1] is 0.614; in assay [2] it was 0.52; in assay [3], -0.604; in [4], 0.881; in assay [5], -0.256; in assay [6] it was 0.846. Further, the z-score in [7] was 0.415 (inactive); in [8] it was -0.415; in assay [9], -0.427; in [10], 0.288 (inactive).
As for `COC(=O)[C@H](C)NC(=O)CCC1CC(OC(=O)NCc2ccc3c(c2)OCO3)CC2(CCCC(COC(=O)NCCc3ccc(Cl)cc3)O2)O1` (stereo not given in full), the z-score in [1] was -0.508; in assay [2], 0.38; in [3], -0.796; in assay [4], -0.99; in assay [5], -1.27; in assay [6] it was 0.718. The z-score in [7] was -0.527 (inactive); in assay [8] it was -0.342; in assay [9], -0.864; in [10], 1.02 (inactive).
For `CC(CCN1CCCc2nc(C)c(C)cc21)=NO[C@H](C)c1cn([C@H](CO)Cc2ccccc2)nn1`, the z-score in [1] is -0.385; in assay [2], 0.849; in [3], -0.456; in assay [4], -0.0916; in assay [5], -1.88; in assay [6], 0.0197. Also, the z-score in assay [7] is -2.16 (inactive); in [8] it was 0.136; in assay [9], 0.859; in assay [10] it was -0.254 (inactive).

The values are drawn from PubChem BioAssay.
